Screening results as filed in PubChem.
Only some compounds are listed: those with a hit (about 3.9% of all), similar ones and a draw of the others.
BoNT-F LC inh: BoNT/F light chain protease inhibitors, primary screen, biochemical, flow cytometry, MLPCN library. Botulinum neurotoxin type F light chain protease (Clostridium botulinum). Multiplex microsphere protease cleavage assay. inhibition, % at 10 µM. 0.22% of 360,000 active. AID 588497, 2011; in the data active = inhibition above about 35%, passing the limit was not always enough; inconclusive = no clear call, values can overlap the other calls; note: plate controls were buffer without enzyme for full effect and enzyme alone for no effect
BoNT A protease: BoNT/A light chain protease inhibitors, primary screen, biochemical, flow cytometry, MLPCN library. 0.17% of 360,000 active. inhibition, % at 10 µM. Botulinum neurotoxin type A light chain protease (Clostridium botulinum A str. ATCC 3502). multiplex microsphere protease substrate cleavage; note: plate controls were buffer without enzyme for full effect and enzyme alone for no effect
Anthrax LF prot: Bacillus anthracis LF protease inhibitors, primary screen, biochemical, multiplex microsphere, MLPCN library; multiplex microsphere protease cleavage assay; inhibition, % at 10 µM; 0.12% of 360,000 active; note: plate controls were buffer without enzyme for full effect and enzyme alone for no effect
Target sequence (P15917 whole entry, looked up): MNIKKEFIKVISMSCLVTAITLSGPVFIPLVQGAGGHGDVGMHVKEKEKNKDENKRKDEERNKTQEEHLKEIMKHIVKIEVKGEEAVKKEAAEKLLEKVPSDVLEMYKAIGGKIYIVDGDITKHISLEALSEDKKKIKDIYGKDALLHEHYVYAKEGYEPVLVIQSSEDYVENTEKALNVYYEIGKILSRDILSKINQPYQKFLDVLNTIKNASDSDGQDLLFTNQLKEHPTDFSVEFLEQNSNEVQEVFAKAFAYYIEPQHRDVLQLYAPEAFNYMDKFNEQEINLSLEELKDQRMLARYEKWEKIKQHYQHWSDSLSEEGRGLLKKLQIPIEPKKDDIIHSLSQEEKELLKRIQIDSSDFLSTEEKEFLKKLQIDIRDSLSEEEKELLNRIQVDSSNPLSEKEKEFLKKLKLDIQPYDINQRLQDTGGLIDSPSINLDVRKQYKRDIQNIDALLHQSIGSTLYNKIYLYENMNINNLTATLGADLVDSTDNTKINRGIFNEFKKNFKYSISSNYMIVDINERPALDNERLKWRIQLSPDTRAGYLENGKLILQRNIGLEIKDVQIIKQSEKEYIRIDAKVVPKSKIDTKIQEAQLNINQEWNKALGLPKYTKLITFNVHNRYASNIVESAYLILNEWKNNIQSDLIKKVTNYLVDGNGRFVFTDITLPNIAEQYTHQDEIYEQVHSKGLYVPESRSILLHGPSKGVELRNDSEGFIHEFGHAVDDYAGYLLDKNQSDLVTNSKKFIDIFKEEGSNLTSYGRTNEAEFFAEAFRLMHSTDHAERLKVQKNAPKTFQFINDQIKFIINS
Autofluor counter: flagged as autofluorescent in microsphere protease counterscreen. compound autofluorescence counterscreen, microsphere flow cytometry; stronger effect = higher value. fluorescence intensity (no concentration beside the values). AID 624483. 3.1% of 360,000 active; in the data active = fluorescence intensity above about 16000; inconclusive = no clear call, values can overlap the other calls
3CLpro inhibitor: SARS-CoV 3CLpro protease inhibitors, primary screen, biochemical, quenched FRET. Replicase polyprotein 1ab (Severe acute respiratory syndrome coronavirus), P0C6X7. recombinant SARS-CoV 3CLpro, quenched FRET peptide cleavage. inhibition, % at 6 µM. 0.14% of 290,000 active. AID 1706, 2009; in the data active = inhibition above about 12%
CCHF vOTU inh: CCHFV vOTU protease inhibitors, primary screen, biochemical, Pep-AMC substrate, fluorescence. inhibition, % at 11.5 µM. 0.55% of 370,000 active. AID 651958, 2012; in the data active = inhibition above about 30%; note: 0% = vehicle wells with enzyme and 100% = no enzyme wells
Numbers without * were called inactive. Cut-off read from the data, not from the text of the source, unless noted: active = inhibition above about 30%; inconclusive = no clear call, values can overlap the other calls; inactive = below that.

How did CC(=O)N1CCCN(C(=O)CCn2nnc3ccccc32)CC1 do in these assays?
CCHF vOTU inh: -4

How did O=C(Nc1ccccc1)c1ccc(N2CCN(c3ccccc3)CC2)c(S(=O)(=O)N2CCOCC2)c1 do in these assays?
BoNT-F LC inh: 30; BoNT A protease: 16; Anthrax LF prot: -36; Autofluor counter: 13379; 3CLpro inhibitor: 0; CCHF vOTU inh: -3

What do the screens show for `CCCCc1c(-c2ccccc2OC)ncn1Cc1c(F)cccc1F`?
CCHF vOTU inh: 2

How did COc1cc(Cl)c(C)cc1NC(=O)CSc1ccc(C)cc1 do in these assays?
BoNT-F LC inh: -4; BoNT A protease: -3; Anthrax LF prot: 0; Autofluor counter: 23633*; 3CLpro inhibitor: 4

How did CCc1cccc(NC(=O)CN2C(=O)NC3(CCCCCCC3)C2=O)c1 do in these assays?
BoNT-F LC inh: 8; BoNT A protease: 10; Anthrax LF prot: -16; Autofluor counter: 13579; 3CLpro inhibitor: 6; CCHF vOTU inh: -14

How did Cc1nnc(SCc2cccc(CSc3nnc(C)s3)c2)s1 do in these assays?
BoNT-F LC inh: 3; BoNT A protease: 0; Anthrax LF prot: 2; Autofluor counter: 3886; 3CLpro inhibitor: 8; CCHF vOTU inh: 9

Results for Cc1ccc(C(C(=O)NC2CCCCC2)N(C(=O)c2csnn2)C2CCCC2)o1 (stereo unspecified) ?
BoNT-F LC inh: 0; BoNT A protease: 1; Anthrax LF prot: -3; Autofluor counter: 22165*; 3CLpro inhibitor: -10; CCHF vOTU inh: -3

Results for COc1ccc(-n2c(SCC(=O)N3CCCCC3C)nnc2-c2ccncc2)cc1 (stereo unspecified) ?
CCHF vOTU inh: -4

How did CCCCn1c(O)c(C(C)=NCCCN(C)C)c(=O)[nH]c1=O do in these assays?
BoNT-F LC inh: 5; BoNT A protease: 4; Anthrax LF prot: -2; Autofluor counter: 14900; 3CLpro inhibitor: 6; CCHF vOTU inh: -2

How did CCOc1ccc2oc(-c3ccccc3)c(C(=O)N3CCN(C)CC3)c2c1 do in these assays?
BoNT-F LC inh: 5; BoNT A protease: 3; Anthrax LF prot: 4; Autofluor counter: 22066*; 3CLpro inhibitor: 3; CCHF vOTU inh: -13

What do the screens show for `CC(C)OC(=O)CSc1nnc2n1C(C)(C)Cc1ccccc1-2`?
BoNT-F LC inh: -1; BoNT A protease: 0; Anthrax LF prot: -3; Autofluor counter: 16487*; 3CLpro inhibitor: -1; CCHF vOTU inh: 0

Results for CN(C)CC1(c2ccccc2)CCCC1 ?
BoNT-F LC inh: -4; BoNT A protease: -2; Anthrax LF prot: -1; Autofluor counter: 17486*; 3CLpro inhibitor: 0; CCHF vOTU inh: -1

What do the screens show for `O=C1C2C3C=CC(C2C(=O)N1CCCO)C1C2C(=O)N(CCCO)C(=O)C2C31` (stereo unspecified)?
BoNT-F LC inh: -2; BoNT A protease: -3; Anthrax LF prot: 1; Autofluor counter: 21305*; 3CLpro inhibitor: -5; CCHF vOTU inh: -12

What do the screens show for `O=Cc1ccc(/C=C2\c3ccccc3C(=O)N2c2ccccc2)o1`?
CCHF vOTU inh: 8

What do the screens show for `O=S(=O)(NCC1CCCO1)c1ccc(Oc2ccccc2)cc1` (stereo unspecified)?
BoNT-F LC inh: -2; BoNT A protease: -2; Anthrax LF prot: -3; Autofluor counter: 21154*; 3CLpro inhibitor: -1; CCHF vOTU inh: -13

Results for COc1ccc(C2c3ccccc3NC3C2C(=O)N(Cc2ccc(OC)cc2OC)[C@H]3Cc2ccccc2)cc1 (stereo partly specified) ?
CCHF vOTU inh: -3

Results for COc1cccc(S(=O)(=O)Nc2ccc(C(=O)NCc3ccco3)cc2)c1 ?
BoNT-F LC inh: 1; BoNT A protease: 0; Anthrax LF prot: -5; Autofluor counter: 11265; 3CLpro inhibitor: -3; CCHF vOTU inh: 2

Results for CCOC(=O)Cn1cc(CN2C(C(=O)OC)CN(Cc3ccc(Cl)cc3)CCS2(=O)=O)nn1 (stereo unspecified) ?
CCHF vOTU inh: 2

Results for CCOC(=O)N(c1ccccc1)P1(=S)OCC(C)O1 (stereo unspecified) ?
BoNT-F LC inh: -3; BoNT A protease: -1; Anthrax LF prot: 0; Autofluor counter: 20958*; 3CLpro inhibitor: 2; CCHF vOTU inh: -14

What do the screens show for `CC(C)Cn1cc(C(=O)NCCCN2CCCC2=O)c2c3ccccc3n(C)c2c1=O`?
BoNT-F LC inh: -2; BoNT A protease: -1; Anthrax LF prot: 0; Autofluor counter: 16933*; 3CLpro inhibitor: -5; CCHF vOTU inh: -33

Results for Cc1ccsc1C(=O)OCc1nc2ccsc2c(=O)[nH]1 ?
BoNT-F LC inh: 10; BoNT A protease: 5; Anthrax LF prot: 3; Autofluor counter: 5451; CCHF vOTU inh: -5

How did Cc1c(Cl)cccc1N1C(=O)C2ON(c3ccccc3)C(c3cccnc3)C2C1=O (stereo unspecified) do in these assays?
BoNT-F LC inh: -2; BoNT A protease: 0; Anthrax LF prot: 2; Autofluor counter: 21730*; 3CLpro inhibitor: 3; CCHF vOTU inh: -3

How did CCCCN1CCCOc2cc(Br)ccc2S1(=O)=O do in these assays?
CCHF vOTU inh: 1

Results for CC1(O)c2ccccc2C(=O)N1Cc1ccccc1 (stereo unspecified) ?
BoNT-F LC inh: -2; BoNT A protease: -2; Anthrax LF prot: 1; Autofluor counter: 17655*; 3CLpro inhibitor: -7; CCHF vOTU inh: -4

Results for O=C(CSc1nnc2scc(-c3ccc(Cl)cc3)n12)NCc1ccc2c(c1)OCO2 ?
BoNT-F LC inh: 1; BoNT A protease: -2; Anthrax LF prot: -1; Autofluor counter: 24173*; 3CLpro inhibitor: 2

How did CCOc1ccc(OCCSc2nc(C)cc(=O)[nH]2)cc1 do in these assays?
BoNT-F LC inh: -2; BoNT A protease: 0; Anthrax LF prot: 0; Autofluor counter: 2771; 3CLpro inhibitor: -6; CCHF vOTU inh: 12

Results for CCOc1ccc(N2CC(=O)N(c3ccc(OCC)cc3)CC2=O)cc1 ?
BoNT-F LC inh: 2; BoNT A protease: 1; Anthrax LF prot: -1; Autofluor counter: 22131*; 3CLpro inhibitor: 2; CCHF vOTU inh: 1

What do the screens show for `COc1ccc(Cn2c(NC(=O)c3ccccc3)nc(Cc3ccccc3)c2-c2ccccc2)c(OC)c1`?
CCHF vOTU inh: 1

How did NS(=O)(=O)c1ccc(CCNc2nc(CN3CCCCC3)nc3sc4c(c23)CCC4)cc1 do in these assays?
BoNT-F LC inh: -4; BoNT A protease: -3; Anthrax LF prot: -2; Autofluor counter: 21682*; 3CLpro inhibitor: -2; CCHF vOTU inh: -8

What do the screens show for `COc1cccc(C2=NOC(C(=O)NC3CCCCC3)C2)c1` (stereo unspecified)?
BoNT-F LC inh: 6; BoNT A protease: 1; Anthrax LF prot: -5; Autofluor counter: 10640; 3CLpro inhibitor: 3; CCHF vOTU inh: -6
